Records with an inconclusive call do not appear. Where a call stands in place of a potency, no number is given. For some assays here: Potency and affinity values are given separately. Activity calls are given as the source filed them. Unless noted, no rule for the calls is given here.
Experiments:
[1] = Ebola virus entry assay, green fluorescence channel
[2] = Ebola virus entry assay, blue channel fluorescence
[3] = Ebola virus entry assay, ratio channel
[4] = Ebola virus entry assay, green channel fluorescence
[5] = Ebola virus entry assay, reporter ratio channel; Channel type: primary
[6] = Ebola virus entry assay, blue channel (ratio component)
[7] = qHTS assay for measurement of the activity of small molecule inhibitors on Zika virus induced Caspase-3 activity in human iPSC derived neural progenitor cells (hNPCs) (AID 1224857; active = well fitted inhibition curve with a large enough effect; also: nearly all actives have a fitted effect of over 65% in size); conditions: hNPCs ZIKV-induced caspase-3/7, Caspase-Glo luminescence, 6 h; series mostly up to 45.7 µM
How it was run: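 Pretreat hNPCs with compound 1 h; infect ZIKV 2 FFU/cell; 6 h 37 C, 5% CO2; Caspase-Glo 3/7, 30 min RT; luminescence; normalize to no-virus and virus-only wells.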

[8] = qHTS assay for measurement of the activity of small molecule inhibitors on Zika virus induced Caspase-3 activity in human astrocytoma cells (AID 1224859; active = well fitted inhibition curve with a large enough effect); conditions: SNB-19 ZIKV-induced caspase-3/7, luminescence, 6 h; series mostly up to 45.7 µM
How it was run: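 Human SNB-19 astrocytoma cells in RPMI 1640 with 10% FBS receive compound one hour ahead of Zika virus at 2 FFU/cell. After 6 h infection, caspase-3/7 activity is detected by Caspase-Glo luminescence.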

[9] = qHTS profiling of the MIPE4 collection as inhibitors of Plasmodium falciparum (3D7) proliferation (AID 743344); conditions: P. falciparum 3D7 in erythrocytes, SYBR Green DNA fluorescence, 72 h; at 28.5 µM (top of the series)
How it was run: (§1)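 Parasite DNA was quantified by SYBR Green I fluorescence (ex 485, em 535 nm) after overnight lysis in saponin/Triton buffer at room temperature. Cultures at 0.3% parasitemia and 2.5% hematocrit were first exposed to compound for 72 h at 37 C; signals were normalised to artemisinin (0.29 uM) and vehicle wells.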

[10] = qHTS profiling of the MIPE4 collection as inhibitors of Plasmodium falciparum (DD2) proliferation (AID 743345); conditions: P. falciparum Dd2 in erythrocytes, SYBR Green DNA, 72 h; at 28.5 µM (top of the series)
How it was run: as §1

[11] = qHTS profiling of the MIPE4 collection as inhibitors of Plasmodium falciparum (DD2) proliferation (Rep 2) (AID 743346); conditions: P. falciparum Dd2 in erythrocytes, SYBR Green DNA, 72 h; at 28.5 µM (top of the series)
How it was run: as §1

[12] = qHTS profiling of the MIPE4 collection as inhibitors of Plasmodium falciparum (HB3) proliferation (AID 743347); conditions: P. falciparum HB3 in erythrocytes, SYBR Green DNA, 72 h; at 28.5 µM (top of the series)
How it was run: as §1

For CC1=C2[C@H]3OC(=O)[C@@H](C)[C@@H]3CC[C@@]2(C)C=CC1=O, the efficacy [1] was 18.3% (inactive), the outcome [2] was “inactive” and the outcome [3] was “inactive”. For the same molecule, the outcome [4] was “inactive”, the outcome [5] was “inactive” and the outcome [6] was “inactive”. The Potency [7] was “inactive” and the outcome [8] was “inactive”.
For CCO[C@H]1O[C@@H]2OC3(C)CC[C@H]4[C@H](C)CC[C@@H]([C@H]1C)[C@@]24OO3, the efficacy [1] was 19.2% (inactive), the outcome [2] was “inactive” and the outcome [3] was “inactive”. The outcome [4] was “inactive”, the outcome [5] was “inactive” and the outcome [6] was “inactive”. For the same molecule, the Potency [7] was “inactive” and the outcome [8] was “inactive”.
With C[C@]12CC[C@H]3[C@@H](CC=C4C[C@@H](O)CC[C@@]43C)[C@@H]1CC[C@@H]2O the efficacy [1] was -35.9% (inactive), the outcome [2] was “inactive” and the outcome [3] was “inactive”. The outcome [4] was “inactive”, the outcome [5] was “inactive” and the outcome [6] was “inactive”. The Potency [7] was “inactive” and the outcome [8] was “inactive”.
For COc1ccc(CN2CCNCC2)c(OC)c1OC, the efficacy [1] was 47.4% (inactive), the outcome [2] was “inactive” and the outcome [3] was “inactive”. The outcome [4] was “inactive”, the outcome [5] was “inactive” and the outcome [6] was “inactive”. The Potency [7] was “inactive” and the outcome [8] was “inactive”.
For CC(Cc1ccc2c(c1)OCO2)NO (centres undefined), the efficacy [1] was -23.6% (inactive), the outcome [2] was “inactive” and the outcome [3] was “inactive”. The outcome [4] was “inactive”, the outcome [5] was “inactive” and the outcome [6] was “inactive”. For the same molecule, the Potency [7] was “inactive” and the outcome [8] was “inactive”.
In the case of O=C(CCCCl)c1ccc(F)cc1, the efficacy [1] is reported as 36.2% (inactive), the outcome [2] is reported as “inactive” and the outcome [3] is reported as “inactive”. For the same molecule, the outcome [4] was “inactive”, the outcome [5] was “inactive” and the outcome [6] was “inactive”. The Potency [7] was “inactive” and the outcome [8] was “inactive”.
In the case of CCOC(=O)c1ncn2c1CN(C)C(=O)c1c(I)cccc1-2, the efficacy [1] is reported as 19.2% (inactive), the outcome [2] is reported as “inactive” and the outcome [3] is reported as “inactive”. The outcome [4] was “inactive”, the outcome [5] was “inactive” and the outcome [6] was “inactive”. For the same molecule, the Potency [7] was “inactive” and the outcome [8] was “inactive”.
In the case of NCc1cccnc1, the efficacy [1] is reported as -20.3% (inactive), the outcome [2] is reported as “inactive” and the outcome [3] is reported as “inactive”. For the same molecule, the outcome [4] was “inactive”, the outcome [5] was “inactive” and the outcome [6] was “inactive”. The Potency [7] was “inactive” and the outcome [8] was “inactive”.
With N#Cc1nn(-c2c(Cl)cc(C(F)(F)F)cc2Cl)c(N)c1S(=O)C(F)(F)F (centres undefined) the efficacy [1] was 9.5% (inactive), the outcome [2] was “inactive” and the outcome [3] was “inactive”. The outcome [4] was “inactive”, the outcome [5] was “inactive” and the outcome [6] was “inactive”. For the same molecule, the Potency [7] was “inactive” and the outcome [8] was “inactive”.
In the case of C[C@]12CC[C@H](O)CC1=CC[C@@H]1[C@@H]2CC[C@]2(C)C(=O)CC[C@@H]12, the efficacy [1] is reported as 42.1% (inactive), the outcome [2] is reported as “inactive” and the outcome [3] is reported as “inactive”. For the same molecule, the outcome [4] was “inactive”, the outcome [5] was “inactive” and the outcome [6] was “inactive”. The Potency [7] was “inactive” and the outcome [8] was “inactive”.
With CCOC(=O)NC(C)(C)Cc1ccc(Cl)cc1 the efficacy [1] was -26.2% (inactive), the outcome [2] was “inactive” and the outcome [3] was “inactive”. For the same molecule, the outcome [4] was “inactive”, the outcome [5] was “inactive” and the outcome [6] was “inactive”. For the same molecule, the Potency [7] was “inactive” and the outcome [8] was “inactive”.
For CN(C)CCc1c[nH]c2ccc(O)cc12, the efficacy [1] was -13.8% (inactive), the outcome [2] was “inactive” and the outcome [3] was “inactive”. For the same molecule, the outcome [4] was “inactive”, the outcome [5] was “inactive” and the outcome [6] was “inactive”. The Potency [7] was “inactive” and the outcome [8] was “inactive”.
In the case of CC(C)(C)OC(=O)c1ncn2c1[C@@H]1CCCN1C(=O)c1c(Br)cccc1-2, the efficacy [1] is reported as 19.6% (inactive), the outcome [2] is reported as “inactive” and the outcome [3] is reported as “inactive”. The outcome [4] was “inactive”, the outcome [5] was “inactive” and the Potency [7] was “inactive”. The outcome [8] was “inactive”.
In the case of CN(C)C/C=C(/c1ccc(Br)cc1)c1cccnc1, the efficacy [1] is reported as 51.4% (inactive), the AC50 [2] is reported as 39.8 µM (active) and the outcome [3] is reported as “inactive”. The AC50 [5] was 35.5 µM (active).
For CC1N=C(N)OC1c1ccccc1 (centres undefined), the efficacy [1] was 23.7% (inactive), the AC50 [2] was 31.6 µM (active) and the outcome [3] was “inactive”. The outcome [4] was “inactive”, the AC50 [5] was 31.6 µM (active) and the Potency [7] was “inactive”. The outcome [8] was “inactive”.
With Sc1ccccc1Cl the efficacy [1] was 41.3% (inactive), the outcome [2] was “inactive” and the outcome [3] was “inactive”. The outcome [4] was “inactive”, the outcome [5] was “inactive” and the Potency [7] was “inactive”. The outcome [8] was “inactive”.
Molecule CCCS(=O)c1ccc2nc(NC(=O)OC)[nH]c2c1 (centres undefined) has a parasite growth, % of DMSO control [9] of 81.1%, a parasite growth remaining, % of DMSO control (lower = more inhibition) [10] of 99.7% and a parasite growth, % of control (lower = inhibition) [11] of 101%. For the same molecule, the growth, % of control [12] was 81.4%, the efficacy [1] was 23.9% (inactive) and the outcome [2] was “inactive”. The outcome [3] was “inactive”, the outcome [4] was “inactive” and the outcome [5] was “inactive”. For the same molecule, the outcome [6] was “inactive”.
For c1ccc(C(O[C@H]2CCCN(CCc3ccc4c(c3)OCO4)C2)c2ccccc2)cc1, the efficacy [1] was 57.8% (inactive), the AC50 [2] was 28.2 µM (active) and the AC50 [3] was 25.1 µM (active). The AC50 [5] was 25.1 µM (active).
NC(N)=NC(=O)c1nc(Cl)c(N)nc1N showed a parasite growth, % of DMSO control [9] of 116%, a parasite growth remaining, % of DMSO control (lower = more inhibition) [10] of 94% and a parasite growth, % of control (lower = inhibition) [11] of 111%. For the same molecule, the growth, % of control [12] was 87.1%, the efficacy [1] was -17.5% (inactive) and the outcome [2] was “inactive”. For the same molecule, the outcome [3] was “inactive”, the outcome [4] was “inactive” and the outcome [5] was “inactive”. The outcome [6] was “inactive”.
For CN(C)CCc1c[nH]c2ccccc12, the efficacy [1] was -12.4% (inactive), the AC50 [2] was 35.5 µM (active) and the outcome [3] was “inactive”. The outcome [4] was “inactive”, the outcome [5] was “inactive” and the Potency [7] was “inactive”. The outcome [8] was “inactive”.
In the case of CN1C(=O)CN=C(c2ccccc2)c2cc(Cl)ccc21, the efficacy [1] is reported as -37.3% (inactive), the AC50 [2] is reported as 25.1 µM (active) and the outcome [3] is reported as “inactive”. The outcome [4] was “inactive”, the AC50 [5] was 35.5 µM (active) and the Potency [7] was “inactive”. For the same molecule, the outcome [8] was “inactive”.
In the case of O=C(NC(=O)c1c(F)cccc1F)Nc1cc(Cl)c(OC(F)(F)C(F)C(F)(F)F)cc1Cl (centres undefined), the efficacy [1] is reported as 43.9% (inactive), the AC50 [2] is reported as 17.8 µM (active) and the AC50 [3] is reported as 20 µM (active). For the same molecule, the outcome [4] was “inactive”, the AC50 [5] was 20 µM (active) and the Potency [7] was “inactive”. For the same molecule, the outcome [8] was “inactive”.
For CN(C)C(=S)SSC(=S)N(C)C, the efficacy [1] was -47% (inactive), the AC50 [2] was 1.26 µM (active) and the AC50 [3] was 1.26 µM (active). The outcome [4] was “inactive”, the AC50 [5] was 1.26 µM (active) and the outcome [8] was “inactive”.
With CCCC(C)C1(CC)C(=O)N=C(S)NC1=O (centres undefined) the efficacy [1] was 15.1% (inactive), the outcome [2] was “inactive” and the outcome [3] was “inactive”. For the same molecule, the outcome [4] was “inactive”, the outcome [5] was “inactive” and the Potency [7] was “inactive”. The outcome [8] was “inactive”.

From PubChem BioAssay (NCATS)
